Inconclusive results are not listed. A call without a number means that no potency is given here. Active and inactive are the calls of the source. Unless noted, calls follow the shape of the dose curve; as a rule, active = well fitted curve in the direction sought with a large enough effect in the repeat runs; inconclusive = weak or mixed curves; inactive = no such curve, though single readings can be large; an effect the other way counts as inactive or inconclusive.
Key:
[1] = qHTS assay for small molecules that induce genotoxicity in human embryonic kidney cells expressing luciferase-tagged ATAD5 (AID 651632); also: nearly all actives have a fitted effect of over 15% in size; also: potency is read from the fitted curve at half-maximal effect
Outline: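 A rise in luciferase signal from ATAD5-tagged HEK293T cells marks genetic stress. Cells were exposed to compounds for 16 hr at 37C, 5% CO2, then luciferase was quantified after a 30 min room-temperature incubation with Amplite.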

[2] = qHTS assay for small molecule agonists of the p53 signaling pathway - cell viability (AID 651633; calls by dose curve; also: nearly all actives have a fitted effect of over 30% in size; also: potency is read from the fitted curve at half-maximal effect)
Outline: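 Viability counter-read: CellTiter-Glo luminescence (30 min, room temperature) in the same p53RE-bla plates. These plates had been exposed to compounds for 16 h at 37 C.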

[3] = qHTS assay for small molecule disruptors of the mitochondrial membrane potential - cell viability (AID 720634; calls by dose curve; also: nearly all actives have a fitted effect of over 20% in size; also: potency is read from the fitted curve at half-maximal effect)
Outline: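 Cytotoxicity was quantified from ATP content by CellTiter-Glo luminescence in the same wells as the MMP dye read-out. HepG2 (2,000 cells/well) were plated overnight and exposed to compounds for 1 hr at 37 C.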

[4] = qHTS assay to test for compound auto fluorescence at 590 nm (red) in HepG2 cells (AID 720674)
Outline: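 1 hr compound incubation on HepG2 cells, 37 C, 5% CO2; plate read ex 540 nm / em 590 nm; intensities reported as Rose Bengal sodium equivalents.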

[5] = qHTS assay to test for compound auto fluorescence at 535 nm (green) in HepG2 cells (AID 720675)
[6] = qHTS assay to test for compound auto fluorescence at 460 nm (blue) in HEK293 cells (AID 720678)
Outline: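 Measured: blue fluorescence (Ex 405/Em 460 nm) of compound-treated HEK293 cells, incubated overnight at 37C with 5% CO2 and scaled to triamterene equivalents.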

[7] = qHTS assay to test for compound auto fluorescence at 590 nm (red) in HEK293 cells (AID 720679)
Outline: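 Using HEK293 cells at 2,000 per well, the screen added 23 nL of each compound after cell attachment and incubated overnight (37C, 5% CO2). The plate reader then captured red-label fluorescence, Ex/Em 540/590nm.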

[8] = qHTS assay to test for compound auto fluorescence at 535 nm (green) in HEK293 cells (AID 720680)
[9] = qHTS assay to test for compound auto fluorescence at 460 nm (blue) in HEK293 cell free culture (AID 720681)
Outline: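 Blue fluorescence (Ex 405/Em 460 nm, triamterene-equivalent) was read immediately after pin transfer of compound or DMSO into medium (DMEM, 10% FBS) without cells.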

[10] = qHTS assay to test for compound auto fluorescence at 535 nm (green) in HEK293 cell free culture (AID 720682)
Outline: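 Fluorescein serves as the green reference fluorophore; each compound's intrinsic emission at 535 nm (excitation 485 nm) is reported as an equivalent amount of that dye, measured in serum-containing DMEM without cells.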

[11] = qHTS assay to test for compound auto fluorescence at 590 nm (red) in HepG2 cell free culture (AID 720684)
Outline: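 No cells present: MEM + 10% FBS only. Compound pinned in, red label read (540/590 nm). Activity = fluorescence equivalent to Rose Bengal sodium.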

[12] = qHTS assay to test for compound auto fluorescence at 460 nm (blue) in HepG2 cell free culture (AID 720685)
Outline: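 Cell-free plates of MEM plus 10% FBS received 23 nL compound or DMSO vehicle; blue-channel (405/460 nm) intensity scored against triamterene as reference fluorophore.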

[13] = qHTS assay to test for compound auto fluorescence at 535 nm (green) in HepG2 cell free culture (AID 720686)
[14] = qHTS assay to test for compound auto fluorescence at 460 nm (blue) in HepG2 cells (AID 720687)
Outline: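 Blue-channel autofluorescence (Ex/Em 405/460 nm, triamterene-equivalent) was measured after 1 hr compound exposure at 37 C, 5% CO2. Cells were HepG2, plated overnight at 37 C in MEM plus 10% FBS.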

[15] = qHTS assay to test for compound auto fluorescence at 590 nm (red) in HEK293 cell free culture (AID 720683)
Outline: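 Red-channel autofluorescence of compounds in culture medium (DMEM, 10% FBS), no cells, measured at 540/590 nm. Rose Bengal sodium is the reference fluorophore for equivalence.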

[16] = biological target: Glucocorticoid receptor (Homo sapiens) (UniProt P04150); assay: qHTS assay to identify small molecule agonists of the glucocorticoid receptor (GR) signaling pathway (AID 720691; active = well fitted activation curve with a large enough effect in the signal ratio in the repeat runs, not every such curve was filed as active; the % refers to the signal ratio); conditions: GR-bla HeLa, beta-lactamase reporter ratio, 18 h; activation: at 62.4 µM (top of the series)
Outline: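 Agonist-mode qHTS in HeLa cells stably expressing a glucocorticoid-response-element beta-lactamase reporter. Fluorescence intensity read with FRET substrate (2 h, room temperature) after 18 h compound treatment at 37 C.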

[17] = biological target: Glucocorticoid receptor (Homo sapiens) (UniProt P04150); assay: qHTS assay to identify small molecule antagonists of the glucocorticoid receptor (GR) signaling pathway (AID 720692; active = well fitted inhibition curve with a large enough effect in the signal ratio in the repeat runs, not every such curve was filed as active; the % refers to the signal ratio)
Outline: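 Inhibition of dexamethasone-driven (5 nM final) beta-lactamase expression was measured in GRE-reporter HeLa cells over 18 h at 37C. Fluorescence was read after 2 h with the B/G FRET substrate at room temperature.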

[18] = qHTS assay for small molecule disruptors of the mitochondrial membrane potential (AID 720635); also: potency is read from the fitted curve at half-maximal effect
Outline: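 Mitochondrial membrane potential tracked with Mito-MPS dye, red aggregates (ex 540/em 590 nm) against green monomers (ex 490/em 535 nm). Compound treatment 1 hr at 37C, dye 30 min in HepG2.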

[19] = qHTS assay for small molecules that induce genotoxicity in human embryonic kidney cells expressing luciferase-tagged ATAD5 - cell viability (AID 651634; calls by dose curve; also: nearly all actives have a fitted effect of over 25% in size; also: potency is read from the fitted curve at half-maximal effect)
Outline: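 Cytotoxicity counter-readout: after 15.5 hr compound treatment at 37C, live-cell protease activity in ATAD5-luciferase HEK293T cells measured by CellTiter-Fluor fluorescence, 30 min development at 37C.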

Chain of Glucocorticoid receptor (Homo sapiens) (P04150 whole entry, looked up): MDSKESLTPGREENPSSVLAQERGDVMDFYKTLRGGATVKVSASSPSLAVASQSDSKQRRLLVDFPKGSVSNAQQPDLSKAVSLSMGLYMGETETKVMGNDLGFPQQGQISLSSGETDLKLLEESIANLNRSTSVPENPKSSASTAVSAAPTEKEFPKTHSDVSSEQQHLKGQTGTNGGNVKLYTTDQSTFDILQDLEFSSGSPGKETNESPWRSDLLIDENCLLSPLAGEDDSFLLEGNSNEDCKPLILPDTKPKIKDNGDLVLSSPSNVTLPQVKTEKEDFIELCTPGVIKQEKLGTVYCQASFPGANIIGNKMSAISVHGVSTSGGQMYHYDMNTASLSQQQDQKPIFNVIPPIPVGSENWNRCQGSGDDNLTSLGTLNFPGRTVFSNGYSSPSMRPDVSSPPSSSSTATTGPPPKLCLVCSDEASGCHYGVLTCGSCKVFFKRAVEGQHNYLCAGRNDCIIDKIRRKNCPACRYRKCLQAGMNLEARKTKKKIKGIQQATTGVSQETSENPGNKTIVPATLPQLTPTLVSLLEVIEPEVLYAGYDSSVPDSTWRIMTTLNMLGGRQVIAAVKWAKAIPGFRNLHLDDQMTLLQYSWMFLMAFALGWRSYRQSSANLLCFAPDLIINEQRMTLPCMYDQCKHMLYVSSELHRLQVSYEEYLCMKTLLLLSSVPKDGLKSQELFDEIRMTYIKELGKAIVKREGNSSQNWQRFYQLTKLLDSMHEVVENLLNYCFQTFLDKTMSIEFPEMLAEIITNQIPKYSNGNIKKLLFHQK

SMILES	Potency [1]	Potency [2]	Potency [3]	Potency [4]	Potency [5]	Potency [6]	Potency [7]	Potency [8]	Potency [9]	Potency [10]	Potency [11]	outcome [12]	Potency [13]	outcome [14]	Potency [15]	Potency [16]	Potency [17]	Potency [18]	Potency [19]
CCN(CC)CCOCCOC(=O)C(CC)(CC)c1ccccc1	inactive	inactive	inactive	inactive	inactive	inactive	inactive	inactive	inactive	inactive	inactive	inactive	inactive	inactive					
CN1CCCC(CN2c3ccccc3Sc3ccccc32)C1 (stereo unspecified)	inactive	inactive	inactive	inactive	inactive	inactive	inactive	inactive	inactive	inactive	inactive	inactive	inactive	inactive	inactive	inactive	inactive		
CN(C)c1ccc(C(=C2C=CC(=[N+](C)C)C=C2)c2c(O)c(S(=O)(=O)[O-])cc3cc(S(=O)(=O)O)ccc23)cc1	inactive	inactive	inactive	inactive	inactive	inactive	inactive	inactive	inactive	inactive	inactive	inactive	inactive	inactive	inactive	inactive	inactive		
CCC(=O)OCC(=O)[C@@]1(OC(=O)CC)[C@@H](C)C[C@H]2[C@@H]3CCC4=CC(=O)C=C[C@]4(C)[C@@]3(Cl)[C@@H](O)C[C@@]21C	inactive	inactive	inactive	inactive	inactive	inactive	inactive	inactive	inactive	inactive	inactive	inactive	inactive	inactive	inactive			21.1 µM (active)	
CCN1C(=O)NC(c2ccccc2)C1=O (stereo unspecified)	inactive	inactive	inactive	inactive	inactive	inactive	inactive	inactive	inactive	inactive	inactive		inactive	inactive	inactive	inactive	inactive		
O=C(Nc1ccc(/C=C/c2ccc(NC(=O)c3cc(S(=O)(=O)O)c4cccnc4c3O)cc2S(=O)(=O)O)c(S(=O)(=O)O)c1)c1cc(S(=O)(=O)O)c2cccnc2c1O	inactive	inactive	inactive	inactive	inactive	inactive	inactive		inactive	inactive	inactive	inactive	inactive	inactive	inactive	inactive	inactive		
Cn1c(O)c(N=NC(N)=S)c2ccccc21	inactive	inactive	inactive	inactive	inactive	inactive	inactive	inactive		inactive	inactive	inactive	inactive	inactive	inactive			4.95 µM (active)	
C=CC1=C(C)C2=CC3=NC(=C(CC(=O)[O-])C4=NC(=C(C)C4=C([O-])[O-])C=c4[n-]c(c(C)c4CC)=CC1=N2)C(CCC(=O)[O-])C3C.[Cu+2].[Na+].[Na+].[Na+] (stereo unspecified)	inactive	inactive		inactive	inactive	inactive	inactive	inactive	inactive	inactive	inactive	inactive	inactive	inactive	inactive				
CCOc1ccc(N=Nc2ccc(N)cc2N)cc1	0.168 µM (active)	inactive	11.9 µM (active)	inactive	inactive	inactive	inactive	inactive		inactive		inactive	inactive	inactive	inactive			1.68 µM (active)	
CCN(CC)Cc1cc(Nc2ccnc3cc(Cl)ccc23)ccc1O	inactive	inactive	inactive	inactive	inactive	inactive	inactive	inactive	inactive	inactive	inactive	inactive	inactive	inactive	inactive	inactive	inactive	inactive	
CCCCC(=O)N(Cc1ccc(-c2ccccc2-c2nn[nH]n2)cc1)[C@@H](C(=O)O)C(C)C	inactive	inactive		inactive	inactive	inactive	inactive	inactive	inactive	inactive	inactive	inactive	inactive	inactive		inactive	inactive		inactive
C=C1C(=C/C=C2\CCC[C@]3(C)[C@@H]([C@H](C)CCCC(C)(C)O)CC[C@@H]23)C[C@@H](O)C[C@@H]1O	inactive	21.1 µM (active)	inactive	inactive	inactive	inactive	inactive	inactive	inactive	inactive	inactive	inactive	inactive	inactive	inactive			10.6 µM (active)	
CCCCCCOc1ccc(C(=N)N(CCCC)CCCC)c2ccccc12	inactive		26.6 µM (active)	inactive	inactive	inactive	inactive	inactive		inactive	inactive	inactive	inactive	inactive	inactive			8.41 µM (active)	23.7 µM (active)
CCC(=O)NCCC1CCc2ccc3c(c21)CCO3 (stereo unspecified)	inactive		inactive	inactive	inactive	inactive	inactive	inactive	inactive	inactive	inactive	inactive	inactive	inactive	inactive	inactive	inactive		inactive

Reference: PubChem BioAssay (Tox21)
